Measured values published in PubChem BioAssay (Tox21).
Where “and” joins values, the source holds several entries; their conditions need not be identical. Identical values can stand only once. Records with an inconclusive call do not appear. Where a call stands in place of a potency, no number is given. Some compounds were tested as several samples or in several runs, with calls that do not always agree. Calls of active or inactive are those of the source. Unless noted, calls come from the whole dose curve; as a rule, active = well fitted curve in the direction sought with a large enough effect in the repeat runs; inconclusive = weak or mixed curves; inactive = no such curve, though single readings can be large; an effect the other way counts as inactive or inconclusive.

Legend:
[1] = qHTS assay to identify small molecule antagonists of the thyroid receptor (TR) signaling pathway (AID 743065); note: nearly all actives have a fitted effect of over 55% in size; note: potency is the fitted concentration of half-maximal effect
How it was run: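 GH3.TRE-Luc rat pituitary cells carrying two TR response elements driving luciferase were plated for 4 h, given compound plus 1 nM T3 (final), and incubated 23.5 h at 37 C. ONE-Glo luminescence measured reporter inhibition; CellTiter-Fluor fluorescence tracked cytotoxicity.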

[2] = system: thyroid hormone receptor (rat, GH3 cells); test: qHTS assay to identify small molecule agonists of the thyroid receptor (TR) signaling pathway (AID 743066; calls by dose curve)
[3] = molecular target: Estrogen receptor (Homo sapiens) (UniProt P03372); test: qHTS assay to identify small molecule antagonists of the estrogen receptor alpha (ER-alpha) signaling pathway (AID 743069; active = well fitted curve in the direction sought with a large enough effect in the signal ratio in the repeat runs, not every such curve was filed as active; the % refers to the signal ratio)
Chain of Estrogen receptor (Homo sapiens) (P03372 whole entry, looked up): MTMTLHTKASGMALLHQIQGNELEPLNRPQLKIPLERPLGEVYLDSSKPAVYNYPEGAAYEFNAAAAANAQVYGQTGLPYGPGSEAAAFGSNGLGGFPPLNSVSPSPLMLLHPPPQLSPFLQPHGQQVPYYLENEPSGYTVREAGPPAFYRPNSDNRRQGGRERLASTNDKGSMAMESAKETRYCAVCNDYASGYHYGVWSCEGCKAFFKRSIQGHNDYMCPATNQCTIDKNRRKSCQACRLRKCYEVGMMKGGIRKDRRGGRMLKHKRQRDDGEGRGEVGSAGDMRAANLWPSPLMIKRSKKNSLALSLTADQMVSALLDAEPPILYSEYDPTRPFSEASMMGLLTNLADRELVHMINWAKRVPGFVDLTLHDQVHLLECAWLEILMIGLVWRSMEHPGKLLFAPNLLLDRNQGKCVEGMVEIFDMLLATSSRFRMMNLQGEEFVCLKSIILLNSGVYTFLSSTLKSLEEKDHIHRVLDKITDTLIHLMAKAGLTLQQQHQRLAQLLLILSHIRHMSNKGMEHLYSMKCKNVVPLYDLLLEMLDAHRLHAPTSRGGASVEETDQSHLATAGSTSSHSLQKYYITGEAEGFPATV
How it was run: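 Estradiol-stimulated ER-alpha-UAS-bla HEK293 cells, 18 hr compound exposure at 37C. LiveBLAzer B/G substrate, 2 hr RT, fluorescence read.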

[4] = qHTS assay to identify small molecule antagonists of the estrogen receptor alpha (ER-alpha) signaling pathway - cell viability counter screen (AID 743074; calls by dose curve;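 note: HEK293 cells carrying ER-alpha-UAS-bla reporter stimulated with 17beta-estradiol; nearly all actives have a fitted effect of over 45% in size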; note: potency is the fitted concentration of half-maximal effect)
[5] = molecular target: Estrogen receptor (Homo sapiens) (UniProt P03372); test: qHTS assay to identify small molecule agonists of the estrogen receptor alpha (ER-alpha) signaling pathway (AID 743075; calls by dose curve;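 note: HEK293 GripTite cells with ER-alpha and UAS-driven beta-lactamase reporter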)
[6] = molecular target: Estrogen receptor (Homo sapiens) (UniProt P03372); test: qHTS assay to identify small molecule agonists of the estrogen receptor alpha (ER-alpha) signaling pathway using the BG1 cell line (AID 743079); note: nearly all actives have a fitted effect of over 20% in size; note: potency is the fitted concentration of half-maximal effect
[7] = qHTS assay to identify small molecule antagonists of the estrogen receptor alpha (ER-alpha) signaling pathway using the BG1 cell line (AID 743080; calls by dose curve;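 note: BG1 cells stimulated with 17beta-estradiol alongside compound; series mostly up to about 70 µM; nearly all actives have a fitted effect of over 25% in size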)
How it was run: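 After 5 days in phenol-red-free 10% charcoal-stripped FBS medium, BG1-Luc-4E2 cells were seeded, left 24 h at 37 C, co-treated with compounds and 17beta-estradiol for 21.5 h, then assayed for viability and luciferase.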

[8] = qHTS assay to identify small molecule antagonists of the estrogen receptor alpha (ER-alpha) signaling pathway using the BG1 cell line - cell viability counter screen (AID 743081);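 note: compound given together with 17beta-estradiol as the ER stimulus; series mostly up to about 70 µM; nearly all actives have a fitted effect of over 45% in size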
Aromatase (Homo sapiens) = Aromatase (Homo sapiens) (UniProt P11511); test: qHTS assay to identify aromatase inhibitors (AID 743083); note: nearly all actives have a fitted effect of over 55% in size; note: potency is the fitted concentration of half-maximal effect
Chain of Aromatase (Homo sapiens) (P11511 whole entry, looked up): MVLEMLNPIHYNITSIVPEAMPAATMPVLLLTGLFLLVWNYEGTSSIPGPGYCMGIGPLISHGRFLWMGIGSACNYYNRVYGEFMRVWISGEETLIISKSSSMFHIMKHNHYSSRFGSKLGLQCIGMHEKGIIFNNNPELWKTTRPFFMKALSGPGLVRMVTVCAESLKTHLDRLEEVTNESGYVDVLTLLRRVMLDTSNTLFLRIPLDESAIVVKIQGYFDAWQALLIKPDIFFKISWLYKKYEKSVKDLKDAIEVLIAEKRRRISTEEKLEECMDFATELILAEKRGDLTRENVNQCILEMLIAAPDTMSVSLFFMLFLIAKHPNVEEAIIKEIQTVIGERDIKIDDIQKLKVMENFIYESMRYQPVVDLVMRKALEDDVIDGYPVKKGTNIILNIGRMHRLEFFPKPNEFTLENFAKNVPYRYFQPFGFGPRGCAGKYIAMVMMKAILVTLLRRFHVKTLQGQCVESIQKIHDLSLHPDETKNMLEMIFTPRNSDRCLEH

[9] = qHTS assay to identify aromatase inhibitors - cell viability counter screen (AID 743084);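 note: cells stimulated with testosterone during compound exposure; nearly all actives have a fitted effect of over 55% in size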; note: potency is the fitted concentration of half-maximal effect
[10] = molecular target: Aryl hydrocarbon receptor (Homo sapiens) (UniProt P35869); test: qHTS assay to identify small molecule that activate the aryl hydrocarbon receptor (AhR) signaling pathway (AID 743085); note: nearly all actives have a fitted effect of over 15% in size; note: potency is the fitted concentration of half-maximal effect;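 for activation: HG2L7.5c1 human HepG2 liver cells with stably integrated DRE-driven firefly reporter; series mostly up to about 70 µM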
Chain of Aryl hydrocarbon receptor (Homo sapiens) (P35869 whole entry, looked up): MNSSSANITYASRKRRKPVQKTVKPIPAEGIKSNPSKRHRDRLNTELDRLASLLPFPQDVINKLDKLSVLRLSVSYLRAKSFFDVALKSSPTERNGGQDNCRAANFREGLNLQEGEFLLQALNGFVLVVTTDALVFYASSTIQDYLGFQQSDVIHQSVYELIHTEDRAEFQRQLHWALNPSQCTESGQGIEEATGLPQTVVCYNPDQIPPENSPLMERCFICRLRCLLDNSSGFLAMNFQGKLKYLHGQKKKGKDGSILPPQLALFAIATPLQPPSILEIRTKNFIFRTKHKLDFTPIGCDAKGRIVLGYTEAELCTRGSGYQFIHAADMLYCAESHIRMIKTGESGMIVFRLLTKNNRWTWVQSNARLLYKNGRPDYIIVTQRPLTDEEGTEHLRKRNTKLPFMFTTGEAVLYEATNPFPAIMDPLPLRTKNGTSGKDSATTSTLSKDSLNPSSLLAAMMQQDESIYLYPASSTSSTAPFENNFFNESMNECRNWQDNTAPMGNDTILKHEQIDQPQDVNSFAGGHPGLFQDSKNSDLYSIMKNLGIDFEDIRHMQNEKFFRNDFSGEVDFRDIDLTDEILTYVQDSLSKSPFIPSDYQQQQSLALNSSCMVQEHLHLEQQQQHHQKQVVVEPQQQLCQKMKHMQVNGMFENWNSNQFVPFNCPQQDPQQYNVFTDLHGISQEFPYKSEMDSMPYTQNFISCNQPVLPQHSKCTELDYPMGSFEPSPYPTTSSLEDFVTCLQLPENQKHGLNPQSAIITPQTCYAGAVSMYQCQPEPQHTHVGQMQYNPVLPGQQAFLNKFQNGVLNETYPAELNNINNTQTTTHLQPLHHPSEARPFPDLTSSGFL
How it was run: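 HepG2 cells stably carrying a 20-DRE firefly luciferase reporter (HG2L7.5c1) treated with compound for 24 hr at 37C. Luciferase read by ONE-Glo luminescence, with CellTiter-Fluor viability read first.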

[11] = qHTS assay to identify small molecule that activate the aryl hydrocarbon receptor (AhR) signaling pathway - cell viability counter screen (AID 743086);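 note: HepG2 liver cells carrying the AhR DRE luciferase reporter; series mostly up to about 70 µM; nearly all actives have a fitted effect of over 45% in size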
How it was run: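 HepG2-AhR-luc (HG2L7.5c1) cells, 4000/well, were preincubated 5 h at 37C, exposed to compound in qHTS format for 24 hr at 37C, then given CellTiter-Fluor for 30 min; viability was read as fluorescence in the reporter wells.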

[12] = molecular target: Peroxisome proliferator-activated receptor gamma (Homo sapiens) (UniProt P37231); test: qHTS assay to identify small molecule agonists of the peroxisome proliferator-activated receptor gamma (PPARg) signaling pathway (AID 743094; active = well fitted activation curve with a large enough effect in the signal ratio in the repeat runs, not every such curve was filed as active; the % refers to the signal ratio; note: potency is the fitted concentration of half-maximal effect)
Chain of Peroxisome proliferator-activated receptor gamma (Homo sapiens) (P37231 whole entry, looked up): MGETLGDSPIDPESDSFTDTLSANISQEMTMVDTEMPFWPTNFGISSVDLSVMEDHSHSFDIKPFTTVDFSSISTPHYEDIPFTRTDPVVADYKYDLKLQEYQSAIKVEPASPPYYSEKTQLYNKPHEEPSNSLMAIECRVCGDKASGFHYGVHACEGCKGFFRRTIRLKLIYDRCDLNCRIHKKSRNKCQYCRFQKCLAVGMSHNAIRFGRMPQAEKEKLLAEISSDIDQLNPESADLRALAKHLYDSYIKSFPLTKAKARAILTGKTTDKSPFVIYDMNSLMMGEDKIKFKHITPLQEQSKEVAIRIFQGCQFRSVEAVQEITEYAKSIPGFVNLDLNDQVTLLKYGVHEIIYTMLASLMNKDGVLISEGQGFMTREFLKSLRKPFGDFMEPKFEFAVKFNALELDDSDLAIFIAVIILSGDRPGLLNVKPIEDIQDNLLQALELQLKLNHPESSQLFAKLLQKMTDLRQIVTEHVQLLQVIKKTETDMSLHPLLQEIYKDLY
How it was run: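 GeneBLAzer PPARg UAS-bla HEK293H cells carrying a stably integrated beta-lactamase reporter were pre-incubated 5 h at 37C, then exposed to compounds in DMSO for 17 h at 37C; LiveBLAzer B/G FRET substrate was added for 1 h at room temperature and fluorescence read.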

[13] = qHTS assay to identify small molecule antagonists of the peroxisome proliferator-activated receptor gamma (PPARg) signaling pathway - cell viability counter screen (AID 743194); note: nearly all actives have a fitted effect of over 55% in size
How it was run: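 PPARg-UAS-bla HEK293H cells were plated, rested 5 h at 37 C, then treated with compounds plus rosiglitazone (50 nM final) for 17 h at 37 C; viability was then read by CellTiter-Glo luminescence after 30 min at room temperature.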

[14] = qHTS assay for small molecule agonists of the antioxidant response element (ARE) signaling pathway (AID 743202; active = well fitted activation curve with a large enough effect in the signal ratio in the repeat runs, not every such curve was filed as active; the % refers to the signal ratio; note: potency is the fitted concentration of half-maximal effect)
How it was run: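 Compounds delivered in DMSO to ARE-bla HepG2 cells (2,000 cells/well, pre-incubated 5 h) and left 16 h at 37 C. LiveBLAzer B/G FRET substrate then added for 2 h at RT before fluorescence reading.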

[15] = qHTS assay for small molecule agonists of the antioxidant response element (ARE) signaling pathway - cell viability counter screen (AID 743203; calls by dose curve; note: nearly all actives have a fitted effect of over 55% in size)
How it was run: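 CellSensor ARE-bla HepG2 cells, 2,000 per well, rested 5 hrs at 37C/5% CO2, then exposed to compound in DMSO for 16 hrs; viability read as CellTiter-Glo luminescence after 30 min at room temperature, in the reporter wells.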

[16] = qHTS assay for small molecule activators of the heat shock response signaling pathway - cell viability counter screen (AID 743209); note: nearly all actives have a fitted effect of over 50% in size
How it was run: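 CellSensor HSE-bla HeLa cells, plated overnight at 37 C/5% CO2, were exposed to compounds in DMSO for 5 h at 37 C. Viability was then read in the same wells by CellTiter-Glo luminescence after 30 min at room temperature.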

[17] = qHTS assay for small molecule activators of the heat shock response signaling pathway (AID 743210; active = well fitted activation curve with a large enough effect in the signal ratio in the repeat runs, with a control signal flat, not every such curve was filed as active; the % refers to the signal ratio;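 note: HeLa cells with beta-lactamase reporter driven by heat shock elements; series mostly up to about 63 µM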)
How it was run: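 Reporter gene assay: HeLa cells stably bearing an HSE-bla construct, compound treatment 5 h at 37 C, LiveBLAzer substrate 2.5 h at RT, fluorescence intensity.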

[18] = qHTS assay to identify small molecule agonists of the peroxisome proliferator-activated receptor delta (PPARd) signaling pathway - cell viability counter screen (AID 743211); note: nearly all actives have a fitted effect of over 55% in size
How it was run: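 PPARd-bla HEK293H cells (3000/well) were pre-incubated 5 h at 37 C, then exposed to compound for 17 h at 37 C. After 2 h with LiveBLAzer substrate, CellTiter-Glo was added to the same wells; luminescence read after 30 min at room temperature.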

[19] = molecular target: Peroxisome proliferator-activated receptor gamma (Homo sapiens) (UniProt P37231); test: qHTS assay to identify small molecule antagonists of the peroxisome proliferator-activated receptor gamma (PPARg) signaling pathway (AID 743191; calls by dose curve; note: series mostly up to about 63 µM; nearly all actives have a fitted effect of over 30% in size)
How it was run: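 GeneBLAzer PPARg UAS-bla HEK293H cells carrying a UAS-driven beta-lactamase reporter were plated at 3000 cells/well, preincubated 5 h at 37C, then given compound for 17 h at 37C; LiveBLAzer B/G FRET substrate was read after 1 h at room temperature.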

Compound	Potency [1]	Potency [2]	Potency [3]	Potency [4]	Potency [5]	Potency [6]	Potency [7]	Potency [8]	Potency (Aromatase (Homo sapiens))	Potency [9]	Potency [10]	Potency [11]	Potency [12]	Potency [13]	Potency [14]	Potency [15]	Potency [16]	Potency [17]	Potency [18]	Potency [19]
O=S(=O)(O)c1ccc(O)cc1	inactive	inactive	inactive	inactive	inactive	inactive	inactive	inactive	inactive	inactive	inactive	inactive	inactive	inactive	inactive	inactive	inactive	inactive		
c1ccncc1	inactive	inactive	inactive	inactive	inactive	inactive	inactive	inactive	inactive	inactive	inactive	inactive	inactive	inactive	inactive	inactive	inactive		inactive	
Cc1c(C(N)=O)cc([N+](=O)[O-])cc1[N+](=O)[O-]	inactive	inactive	inactive	inactive	inactive	inactive	inactive	inactive	inactive	inactive	inactive	inactive		inactive	inactive	inactive	inactive		inactive	
O=C(OCc1ccccc1)c1ccccc1O	inactive	inactive	inactive	inactive	inactive	24.3 µM (active)	inactive	inactive	inactive	inactive	inactive	inactive		inactive	inactive	inactive	inactive	inactive		
CCCCC(CC)COC(=O)c1ccc(N(C)C)cc1 (stereo not given)	inactive	inactive	inactive	inactive	inactive	inactive	inactive	inactive	inactive	inactive	inactive and 27.3 µM (active)	inactive	inactive	inactive	inactive	inactive	inactive			
c1ccc2sc(SSN3CCOCC3)nc2c1	13.7 µM (active) and 15.4 µM (active)	inactive	inactive	inactive	inactive	inactive	inactive	inactive	5.44 µM (active)	6.84 µM (active)	30.6 µM (active)	inactive	5.48 µM (active)	inactive			inactive			
COC(C)COC(C)COC(C)CO (stereo not given)	inactive	inactive	inactive	inactive	inactive	inactive	inactive	inactive	inactive	inactive	inactive	inactive	inactive	inactive	inactive	inactive	inactive		inactive	inactive
CC(C)OB(OC(C)C)OC(C)C	inactive	inactive	inactive	inactive	inactive	inactive	inactive	inactive	inactive	inactive	inactive	inactive	inactive	inactive	inactive	inactive	inactive		inactive	inactive
CCCCNS(=O)(=O)c1ccccc1	inactive	inactive	inactive	inactive	inactive	inactive	inactive	inactive	inactive	inactive	inactive	inactive	inactive	inactive	inactive	inactive	inactive	inactive		
CCCCOCCOCCO	inactive	inactive	inactive	inactive	inactive	inactive	inactive	inactive	inactive and 61.1 µM (active)	inactive	inactive	inactive	inactive	inactive	inactive	inactive	inactive	inactive		inactive
O=[N+]([O-])c1ccc2c(c1)Cc1ccccc1-2	inactive	inactive	inactive	inactive	inactive	13.7 µM (active)	inactive	inactive	inactive	inactive	inactive and 61.1 µM (active)	inactive	inactive	inactive	61.1 µM (active)	inactive	inactive		inactive	inactive
CCCCC(CC)COCC1CO1 (stereo not given)	inactive	inactive	inactive	inactive	inactive	inactive	inactive	inactive	inactive	inactive	inactive	inactive	inactive	inactive	inactive	inactive	inactive	inactive	inactive	
Cc1cccc([N+](=O)[O-])c1C	inactive	inactive	inactive	inactive	inactive	inactive	inactive	inactive	inactive	inactive	inactive	inactive	inactive	inactive	inactive	inactive	inactive	inactive	inactive	
CC(C)=CCCC(C)CCO (stereo not given)	inactive	inactive	inactive	inactive	inactive	inactive	inactive	inactive	inactive	inactive	inactive	inactive	inactive	inactive	inactive	inactive	inactive		inactive	
C=C(C)C(=O)OCCOC(=O)C(=C)C	inactive	inactive	inactive	inactive	inactive	inactive	inactive	inactive	inactive	inactive	inactive	inactive	inactive	inactive	inactive	inactive	inactive	inactive		
CC1=CCC(C(C)(C)O)CC1 (stereo not given)	inactive	inactive	inactive	inactive	inactive	inactive	inactive	inactive	inactive	inactive	inactive	inactive	inactive	inactive	inactive	inactive	inactive	inactive		inactive
c1ccc2c(c1)Oc1ccccc1S2	inactive	inactive	inactive	inactive	inactive	inactive and 61.1 µM (active)	inactive	inactive	inactive	inactive		inactive			inactive	inactive	inactive	inactive		
OC1CCCCCCCCCCC1	inactive	inactive	inactive	inactive	inactive	inactive	inactive	inactive	inactive	inactive	inactive	inactive	inactive	inactive	inactive	inactive	inactive		inactive	
COC(=O)CCC(=O)OC	inactive	inactive	inactive	inactive	inactive	inactive	inactive	inactive	inactive	inactive		inactive	inactive	inactive	inactive	inactive	inactive		inactive	
Cc1ccc(C)c(O)c1C	inactive	inactive	inactive	inactive	inactive	inactive	inactive	inactive	inactive	inactive	inactive	inactive	inactive	inactive	inactive	inactive	inactive	inactive		
C=CC(C)(CCC=C(C)C)OC(C)=O (stereo not given)	inactive	inactive	inactive	inactive	inactive	inactive	inactive	inactive	inactive	inactive	inactive	inactive	inactive	inactive	inactive	inactive	inactive	inactive	inactive	inactive
Cc1cccc(C(=O)O)c1	inactive	inactive	inactive	inactive	inactive	inactive	inactive	inactive	inactive	inactive	inactive	inactive	inactive	inactive	inactive	inactive	inactive	inactive	inactive	inactive
Cc1[nH]c(=O)c(C#N)cc1-c1ccncc1	inactive	inactive	inactive	inactive	inactive	inactive	inactive	inactive	inactive	inactive	inactive	inactive	inactive	inactive	inactive	inactive	inactive		inactive	inactive
CN1C(C(=O)Nc2ccccn2)=C(O)c2ccccc2S1(=O)=O	inactive	inactive	inactive	inactive	inactive	inactive	inactive	inactive	inactive	inactive	inactive and 24.6 µM (active)	inactive	inactive	inactive	inactive	inactive	inactive	inactive	inactive	
Nc1ccc(Cl)cc1Cl	inactive	inactive	inactive	inactive	inactive	inactive	inactive	inactive	inactive	inactive	inactive	inactive	inactive	inactive	inactive	inactive	inactive			
CCC(C)CO (stereo not given)	inactive	inactive	inactive	inactive	inactive	inactive	inactive	inactive	inactive	inactive	inactive	inactive	inactive	inactive	inactive	inactive	inactive		inactive	
CCCCOCCOCCOCCO	inactive	inactive	inactive	inactive	inactive	inactive	inactive	inactive	inactive	inactive	inactive	inactive	inactive	inactive	inactive	inactive	inactive		inactive	inactive
C[C@]12CCC(=O)C=C1CC[C@@H]1[C@@H]2C(=O)C[C@@]2(C)[C@H]1CC[C@]2(O)C(=O)CO	inactive	inactive	inactive	inactive	inactive	inactive	inactive	inactive	inactive	inactive	inactive	inactive		inactive	inactive	inactive	inactive	inactive	inactive	
c1ccc2c(c1)c1cccc3ccc4cccc2c4c31	inactive	inactive	inactive	3.07 µM (active) and inactive	inactive	inactive	inactive	inactive	inactive	inactive	inactive	inactive		inactive	60.7 µM (active)	inactive	inactive	inactive	inactive	
